From PubChem BioAssay
MEX-5 binding: MEX-5 zinc finger RNA-binding disruptors – biochemical, C. elegans, fluorescence polarization, MLPCN library, primary screen; Zinc finger protein mex-5 (Caenorhabditis elegans), Q9XUB2; AID 1832, 2009; MEX-5/FITC-TCR2 RNA binding; stronger effect = lower value; activity score (negative = inhibition of binding), % at 10 µM; hit rate 0.38% among 300,000;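 active means inhibition past about -25% in most replicates, and total fluorescence under double the plate's negative control median, limit read from the data; inconclusive means replicates evenly split on the limit, or fluorescence at least double controls; inactive means too little inhibition in most replicates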;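 further: 0% = DMSO and -100% = 5 µM competing unlabeled TCR2 RNA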
Target sequence (Q9XUB2 whole entry, looked up): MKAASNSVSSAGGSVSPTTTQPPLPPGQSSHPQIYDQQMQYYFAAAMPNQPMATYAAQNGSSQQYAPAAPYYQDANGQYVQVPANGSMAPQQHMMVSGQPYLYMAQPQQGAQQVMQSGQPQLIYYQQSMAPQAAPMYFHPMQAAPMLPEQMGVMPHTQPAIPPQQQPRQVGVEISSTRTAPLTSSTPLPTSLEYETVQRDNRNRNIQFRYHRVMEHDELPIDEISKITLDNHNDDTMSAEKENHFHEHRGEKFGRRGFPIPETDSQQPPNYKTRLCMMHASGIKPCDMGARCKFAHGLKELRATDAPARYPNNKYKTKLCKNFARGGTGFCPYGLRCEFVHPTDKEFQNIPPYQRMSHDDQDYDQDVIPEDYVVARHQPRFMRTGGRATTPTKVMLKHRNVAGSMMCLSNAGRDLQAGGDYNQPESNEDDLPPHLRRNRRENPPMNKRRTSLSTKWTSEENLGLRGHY
GLD-1 TGE inh: GLD-1/TGE RNA complex disruptors, primary screen, biochemical, fluorescence polarization. Female germline-specific tumor suppressor gld-1 (Caenorhabditis elegans), Q17339. purified GLD-1 + fluorescein TGE RNA. inhibition, % at 5.96 µM. hit rate 0.44% among 320,000. AID 2280, 2010;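 active means percent inhibition above a per-plate cutoff, the plate mean of test compounds plus 3 SD, cut at about 30% in these data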;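 further: 0% = DMSO wells with GLD-1 and probe and 100% = wells lacking GLD-1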
MCL1-BIM inh: inhibitors of MCL1 binding to BIM-BH3, primary screen, biochemical, fluorescence polarization; Induced myeloid leukemia cell differentiation protein Mcl-1 (Homo sapiens), Q07820; GST-MCL1 / FITC-Bim-BH3 fluorescence polarization; inhibition, % at 10.9 µM; hit rate 0.68% among 320,000; AID 2057, 2009;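 active means inhibition above the mean inhibition of all tested compounds plus 3 SD, set per campaign, cut at about 40% in these data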;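 further: 0% = DMSO wells and 100% = unlabeled Bim-BH3 peptide control; higher means more loss of mP so more displacement of Bim peptide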
BCLXL inh: inhibitors of human Bcl-xL, primary screen, biochemical, fluorescence polarization, HTS. Bcl-2-like protein 1 (Homo sapiens), Q07817. GST-Bcl-xL / FITC-Bim BH3 peptide fluorescence polarization. inhibition, % at 10.9 µM. hit rate 0.7% among 320,000. AID 2129, 2009;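 active means inhibition above the mean of all tested compounds plus 3 SD, cutoff set per campaign, cut at about 30% in these data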;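 further: 0% = DMSO wells and 100% = unlabeled Bim-BH3 peptide competitor; inhibitors lower millipolarization by displacing the labeled peptide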
EBV gp42 block: Epstein-Barr virus gp42 inhibitors, primary screen, biochemical, uHTS, fluorescence polarization. Fluorescence polarization binding assay, mP read-out. AID 1085, 2008. inhibition, % (tested at 21.74 µM). hit rate 0.42% among 220,000; in the data active means inhibition above about 50%
E coli Lon inh: inhibitors of E. coli Lon protease, primary screen, biochemical, fluorescence polarization. P0A9M0. purified E. coli Lon protease. inhibition, % at 7.94 µM. hit rate 0.42% among 360,000; in the data active means inhibition above about 13%, passing the limit was not always enough;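 further: 0% = enzyme with probe and DMSO and 100% = no enzyme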
The depositor's hits bear a star; ? = inconclusive; / = no result shown. In the library only some 1.4% were active in any assay of this set; here they are far more common.

SMILES	MEX-5 binding	GLD-1 TGE inh	MCL1-BIM inh	BCLXL inh	EBV gp42 block	E coli Lon inh
COCCNC(=O)CCC(=O)NNc1nc2ccccc2c2nc(C)nn12	-45*	-4	-4	3	-13	6
COc1ccc2nc3ccccc3nc2c1NC(=O)c1ccc(Br)cc1	?	-6	42*	39*	11	-6
O=C(O)c1ccccc1C(=O)Nc1ccc(-n2nc(C(F)(F)F)cc2C(F)(F)F)cc1	-3	2	9	0	-6	-5
Nc1c(Cl)ncnc1NCC(O)CO (stereo not given)	/	7	8	4	-4	0
Cc1ccc(-n2c(C)cc3c2CCCC3=O)cc1	-3	17	34	31*	-17	5
c1ccc(COCCC2CO2)cc1 (stereo not given)	-1	5	1	6	/	/
COCCn1c(=N)c(C(=O)NCc2ccco2)cc2c(=O)n3cc(C)ccc3nc21	-12	56*	69*	72*	42	-4
COc1cc(C(=O)OCC(=O)c2cc(C)n(CC3CCCO3)c2C)ccc1OCC(=O)N1CCOCC1 (stereo not given)	-2	6	-1	2	/	2
CCCCn1c(N)c(N(CCOC)C(=O)COC(=O)/C=C/c2ccc(Br)cc2)c(=O)[nH]c1=O	-2	2	-2	1	/	7
COC(=O)C1C(O)CCC2CN3CCc4c([nH]c5ccccc45)C3CC21 (stereo not given)	-15	16	42*	37*	16	1
NC(=O)c1c(NC(=O)CSc2nnc(-c3ccco3)n2-c2ccccc2)sc2c1CCC2	1	3	29	8	67*	-16
Cc1ccc(C)c(NC(=O)COC(=O)c2ccc3c(c2)OCCO3)c1	/	-3	-3	0	/	-12
O=C(COc1ccccc1Cl)c1ccc[nH]1	0	3	34	10	57*	3
CC(C)c1ccc(NC(=S)N2CCN(S(=O)(=O)c3ccccc3)CC2)cc1	-1	9	5	1	/	-6
CCOc1ncccc1C(=O)OCCCC(=O)c1ccc(Br)cc1	/	-1	-1	-3	/	-2
Cc1cc(-c2ccc(N=Nc3c(S(=O)(=O)O)cc4cc(S(=O)(=O)O)cc(N)c4c3O)c(C)c2)ccc1N=Nc1c(S(=O)(=O)O)cc2cc(S(=O)(=O)O)cc(N)c2c1O	/	22	96*	65*	/	/
C[C@@H]1O[C@@H](OC2C(O)C(OCCc3ccc(O)c(O)c3)OC(CO)C2OC(=O)/C=C/c2ccc(O)c(O)c2)[C@H](O)[C@H](O)[C@H]1O (stereo not given in full)	-46*	8	39	17	/	/
CCOC(=O)C1=C(C)N=c2s/c(=C\c3cccn3C)c(=O)n2C1c1cccc(OC)c1OC (stereo not given)	-40*	-20	-17	-12	47	-42
COCCN(C(=O)c1cc(Cl)ccn1)c1c(N)n(Cc2ccccc2)c(=O)[nH]c1=O	/	5	-8	-7	/	-5
Cc1ccc(N(CC(=O)N2CCCC2)S(C)(=O)=O)cc1C	1	-1	-6	5	/	13
O=C(NNC(=O)c1cc(Cl)ccc1[N+](=O)[O-])c1csc(N2CCOCC2)n1	-31*	6	0	2	/	-16
Cc1ccc(O)c(-c2cc(C(=O)Nc3ccc(S(=O)(=O)Nc4nccc(C)n4)cc3)[nH]n2)c1	-29*	5	5	9	-3	-6
O=C(NC1CCC(=O)N(CCOc2ccccc2)CC1)OCc1ccccc1 (stereo not given)	1	-3	6	4	/	-5
NC(=O)c1ccc(NCCc2cccs2)cc1	/	/	/	/	/	2
Cc1ccccc1NC(=O)Cc1nc(COC(=O)CCc2ccccc2)cs1	/	4	-17	-6	/	9
SMILES	MEX-5 binding	GLD-1 TGE inh	MCL1-BIM inh	BCLXL inh	EBV gp42 block	E coli Lon inh
CC(=O)Nc1cc2c(c(Cl)c1Cl)-c1ccccc1C2=O	/	/	/	/	/	-1
O=C(NC1CCCc2ccccc21)c1cccc(F)c1 (stereo not given)	/	/	/	/	/	5
Cc1nc2cc(N)ccc2n1C1CCCCC1	-39*	1	4	0	-10	-3
CC(=O)Oc1cc2c3c(c1)/C(=C1/SC(=S)NC1=O)C(=O)N3C(C)(C)C=C2C	1	9	10	50*	9	3
C=CCNC(=S)Nc1cccc(N)c1	3	0	10	11	-8	-10
Cc1ccc(NC(=O)c2cc(=O)[nH]c3ccccc23)cc1C	0	/	/	/	/	2
O=C(O)c1cc(-c2ccc(/C=N/Nc3ccc([N+](=O)[O-])cn3)o2)ccc1Cl	-72*	/	/	/	-12	-8
Oc1oc(-c2ccccc2)nc1C=Nc1cccc2ccccc12	-2	1	-5	2	75*	-7
CN1CCc2c(sc(N)c2C(=O)O)C1	-9	13	29	31*	9	-1
C/C(=N\N1CCN(C2c3ccccc3-c3ccccc32)CC1)c1ccncc1	-1	-2	-3	4	117*	-5
Cc1ccc2cc(/C=C(\C#N)C(N)=O)c(N3CCCCC3)nc2c1	?	-1	-17	4	-12	-10
CN(C)c1c2ccccc2nc2c(F)c(F)c(F)c(F)c12	2	-3	5	12	-74	-9
CCOc1ccc(NC(=O)CN(C)C(=O)C2CC(=O)N(CCc3ccccc3)C2)cc1OCC (stereo not given)	0	0	1	-3	/	0
CCCCn1c(-c2ccccc2C)nc2cc3[nH]c(=O)c(C(C)C)nc3cc21	0	7	32	30*	/	-2
Cc1ccnc(N2CCCC(C(=O)Nc3cccc(C)c3C)C2)n1 (stereo not given)	-2	3	2	5	/	2
O=[N+]([O-])c1cc2cccnc2c2ncccc12	-10	-1	8	6	-8	-3
O=C(Nc1nccs1)c1ccc(-c2ccc([N+](=O)[O-])cc2)o1	-43*	1	-22	-8	-37	5
Cc1ccc(S(=O)(=O)NCc2ccc3[nH]c(C)cc3c2)cc1	-1	0	0	-2	8	5
C/C(=N/OC(=O)c1c(-c2c(Cl)cccc2Cl)noc1C)c1cnccn1	2	8	-3	0	55*	-2
O=c1ccc2[n+]([O-])c3ccc(O)cc3oc-2c1	-81*	/	/	/	110*	-5
COc1cccc(CNC(=O)[C@@H]2CCCN2C(=O)[C@@H]2CCCN2)c1	/	/	/	/	/	-2
